Reference: publication PMC7862700, “An all-to-all approach to the identification of sequence-specific readers for epigenetic DNA modifications on cytosine”

Assays:
Test in all cases: DAPPL (digital affinity profiling via proximity ligation, sequencing); 10 mM Tris-HCl pH 7.5, 50 mM NaCl, 1 mM DTT, 4% glycerol, room temperature, 30 min; GST-TFs on glutathione beads, 16-mer random dsDNA library, 0.1% formaldehyde crosslink after washing; high values mean tight binding
FEV = target: T1, FEV (Homo sapiens, UniProt Q99581 1-238); conditions: protein: recombinant; tags: N-terminal GST; dsDNA, one strand shown
T1 sequence: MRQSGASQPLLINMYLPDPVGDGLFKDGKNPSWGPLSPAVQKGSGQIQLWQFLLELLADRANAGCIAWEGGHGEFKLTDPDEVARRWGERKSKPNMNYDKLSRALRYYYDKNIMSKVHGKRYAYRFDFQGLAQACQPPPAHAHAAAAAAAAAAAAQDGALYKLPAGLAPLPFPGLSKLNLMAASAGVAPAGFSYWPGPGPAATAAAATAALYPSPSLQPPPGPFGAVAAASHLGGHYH
In short: (§1)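 Binding signal is defined as a hexamer's read frequency for one factor over its frequency for the tag-only sample. To obtain reads, GST-fused human transcription factors were expressed in yeast, captured on glutathione beads, barcoded with DNA and pooled with that sample. Pools met 200 nmole of a 16-mer random double-stranded DNA library in Tris/NaCl/DTT/glycerol buffer for 30 min at room temperature before washing, 0.1% formaldehyde crosslinking, proximity ligation (BsaI/T4 ligase, 1 h, 37 °C), PCR and Illumina NextSeq500 sequencing.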

ETV5 = ETV5 (Homo sapiens, UniProt P41161 1-510); conditions: protein: recombinant; tags: N-terminal GST; dsDNA, one strand shown
In short: as §1

HSF1 = HSF1 (Homo sapiens, UniProt Q00613 1-529); conditions: protein: recombinant; tags: N-terminal GST; chain copies: 3; dsDNA, one strand shown
In short: as §1

SPIC = target: T2, SPIC (Homo sapiens, UniProt Q8N5J4 1-248); conditions: protein: recombinant; tags: N-terminal GST; dsDNA, one strand shown
T2 sequence: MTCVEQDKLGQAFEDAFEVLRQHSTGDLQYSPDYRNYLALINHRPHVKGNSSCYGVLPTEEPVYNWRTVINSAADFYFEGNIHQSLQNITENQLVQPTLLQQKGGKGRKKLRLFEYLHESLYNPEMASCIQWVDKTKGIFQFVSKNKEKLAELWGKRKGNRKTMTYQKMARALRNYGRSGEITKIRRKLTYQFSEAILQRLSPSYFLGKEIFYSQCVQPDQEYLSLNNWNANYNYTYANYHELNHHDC
In short: as §1

ELF4 = ELF4 (Homo sapiens, UniProt Q99607 1-663); conditions: protein: recombinant; tags: N-terminal GST; dsDNA, one strand shown
In short: as §1

ELK4 = target: T3, ELK4 (Homo sapiens, UniProt P28324-2 1-405); conditions: protein: recombinant; tags: N-terminal GST; dsDNA, one strand shown
T3 sequence: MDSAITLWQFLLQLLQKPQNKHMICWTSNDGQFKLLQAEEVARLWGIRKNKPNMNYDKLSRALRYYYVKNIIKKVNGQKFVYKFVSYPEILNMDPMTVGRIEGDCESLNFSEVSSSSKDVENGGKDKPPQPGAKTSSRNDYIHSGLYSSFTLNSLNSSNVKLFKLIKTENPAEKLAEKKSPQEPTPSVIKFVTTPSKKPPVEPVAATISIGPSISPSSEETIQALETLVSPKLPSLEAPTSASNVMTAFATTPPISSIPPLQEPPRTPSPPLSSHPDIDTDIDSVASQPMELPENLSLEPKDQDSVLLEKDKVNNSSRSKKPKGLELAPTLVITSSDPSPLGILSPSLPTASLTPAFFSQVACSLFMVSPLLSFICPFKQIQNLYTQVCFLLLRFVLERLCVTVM
In short: as §1

ETV2 = target: T4, ETV2 (Homo sapiens, UniProt O00321 1-342); conditions: protein: recombinant; tags: N-terminal GST; dsDNA, one strand shown
T4 sequence: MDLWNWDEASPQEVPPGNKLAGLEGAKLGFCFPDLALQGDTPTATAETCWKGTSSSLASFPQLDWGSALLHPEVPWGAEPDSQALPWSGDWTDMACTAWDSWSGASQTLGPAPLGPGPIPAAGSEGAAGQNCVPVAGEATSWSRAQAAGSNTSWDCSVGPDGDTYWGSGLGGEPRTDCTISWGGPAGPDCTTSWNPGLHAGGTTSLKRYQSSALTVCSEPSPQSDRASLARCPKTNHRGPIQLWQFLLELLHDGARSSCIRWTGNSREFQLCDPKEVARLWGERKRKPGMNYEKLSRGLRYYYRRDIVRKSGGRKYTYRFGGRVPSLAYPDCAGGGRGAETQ
In short: as §1

ELF3 = target: T5, ELF3 (Homo sapiens, UniProt P78545 1-371); conditions: protein: recombinant; tags: N-terminal GST; dsDNA, one strand shown
T5 sequence: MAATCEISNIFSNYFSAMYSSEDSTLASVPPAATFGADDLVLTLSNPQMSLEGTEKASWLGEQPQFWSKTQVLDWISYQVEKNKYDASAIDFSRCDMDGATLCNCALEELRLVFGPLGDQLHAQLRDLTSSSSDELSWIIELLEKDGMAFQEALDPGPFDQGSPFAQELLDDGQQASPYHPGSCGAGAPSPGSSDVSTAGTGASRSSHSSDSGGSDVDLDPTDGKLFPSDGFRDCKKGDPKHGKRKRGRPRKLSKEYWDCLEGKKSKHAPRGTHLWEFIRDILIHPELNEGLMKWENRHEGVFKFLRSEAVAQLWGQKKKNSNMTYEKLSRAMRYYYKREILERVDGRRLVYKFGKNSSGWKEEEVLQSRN
In short: as §1

CRX = CRX (Homo sapiens, UniProt O43186 1-299); conditions: protein: recombinant; tags: N-terminal GST; dsDNA, one strand shown
In short: as §1

ETV1 = ETV1 (Homo sapiens, UniProt P50549 1-477); conditions: protein: recombinant; tags: N-terminal GST; dsDNA, one strand shown
In short: as §1

Chain of ELF4 (Q99607 whole entry): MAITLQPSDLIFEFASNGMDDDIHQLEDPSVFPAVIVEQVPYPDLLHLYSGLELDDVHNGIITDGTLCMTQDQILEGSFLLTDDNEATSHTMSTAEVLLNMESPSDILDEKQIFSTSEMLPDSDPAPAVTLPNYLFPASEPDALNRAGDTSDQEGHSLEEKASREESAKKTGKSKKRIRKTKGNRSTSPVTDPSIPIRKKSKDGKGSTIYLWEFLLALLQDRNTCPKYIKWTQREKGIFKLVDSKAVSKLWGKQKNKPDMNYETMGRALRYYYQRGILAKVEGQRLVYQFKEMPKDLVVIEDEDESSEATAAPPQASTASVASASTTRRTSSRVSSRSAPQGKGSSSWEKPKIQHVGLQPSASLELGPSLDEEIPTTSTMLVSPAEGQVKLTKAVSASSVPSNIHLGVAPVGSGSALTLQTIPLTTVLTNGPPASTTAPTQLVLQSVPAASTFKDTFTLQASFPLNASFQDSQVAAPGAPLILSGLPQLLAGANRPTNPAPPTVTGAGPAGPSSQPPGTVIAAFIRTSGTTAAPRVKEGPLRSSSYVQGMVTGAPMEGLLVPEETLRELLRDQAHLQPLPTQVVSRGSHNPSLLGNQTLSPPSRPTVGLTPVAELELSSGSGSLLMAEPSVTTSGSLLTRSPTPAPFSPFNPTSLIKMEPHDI
Chain of CRX (O43186 whole entry): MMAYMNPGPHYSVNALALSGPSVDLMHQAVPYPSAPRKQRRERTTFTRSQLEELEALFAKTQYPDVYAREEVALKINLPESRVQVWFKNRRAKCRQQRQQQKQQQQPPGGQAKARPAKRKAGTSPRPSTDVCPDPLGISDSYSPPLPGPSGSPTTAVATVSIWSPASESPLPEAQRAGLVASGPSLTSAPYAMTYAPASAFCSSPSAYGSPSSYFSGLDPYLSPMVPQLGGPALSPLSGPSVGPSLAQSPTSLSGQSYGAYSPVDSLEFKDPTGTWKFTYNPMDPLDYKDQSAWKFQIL
Chain of ETV5 (P41161 whole entry): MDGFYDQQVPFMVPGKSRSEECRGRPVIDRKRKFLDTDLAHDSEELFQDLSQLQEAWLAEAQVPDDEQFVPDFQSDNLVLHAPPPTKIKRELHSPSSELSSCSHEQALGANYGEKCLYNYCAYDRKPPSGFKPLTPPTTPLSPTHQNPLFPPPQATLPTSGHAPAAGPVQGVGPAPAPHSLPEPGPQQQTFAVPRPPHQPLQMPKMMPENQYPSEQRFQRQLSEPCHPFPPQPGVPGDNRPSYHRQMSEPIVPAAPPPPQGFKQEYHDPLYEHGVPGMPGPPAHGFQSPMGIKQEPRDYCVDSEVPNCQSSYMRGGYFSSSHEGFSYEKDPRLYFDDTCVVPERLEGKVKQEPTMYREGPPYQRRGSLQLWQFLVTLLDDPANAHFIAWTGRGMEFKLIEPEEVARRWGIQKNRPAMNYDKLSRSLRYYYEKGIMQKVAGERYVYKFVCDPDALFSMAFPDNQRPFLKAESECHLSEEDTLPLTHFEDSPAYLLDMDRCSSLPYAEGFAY
Chain of HSF1 (Q00613 whole entry): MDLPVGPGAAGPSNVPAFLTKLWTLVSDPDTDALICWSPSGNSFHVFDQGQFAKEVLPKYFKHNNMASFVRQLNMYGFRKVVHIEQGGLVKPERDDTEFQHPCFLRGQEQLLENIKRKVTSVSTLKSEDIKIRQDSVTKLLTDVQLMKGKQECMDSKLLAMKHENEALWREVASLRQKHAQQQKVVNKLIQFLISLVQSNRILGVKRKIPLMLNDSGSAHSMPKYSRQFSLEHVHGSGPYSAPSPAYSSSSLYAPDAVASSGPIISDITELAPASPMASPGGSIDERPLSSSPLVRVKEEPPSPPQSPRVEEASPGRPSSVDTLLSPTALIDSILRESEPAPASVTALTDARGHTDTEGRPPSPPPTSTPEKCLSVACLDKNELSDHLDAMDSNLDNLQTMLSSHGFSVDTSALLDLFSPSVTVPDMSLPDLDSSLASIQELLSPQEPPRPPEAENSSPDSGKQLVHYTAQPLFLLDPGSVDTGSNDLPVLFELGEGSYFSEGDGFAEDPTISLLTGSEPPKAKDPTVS
Chain of ETV1 (P50549 whole entry): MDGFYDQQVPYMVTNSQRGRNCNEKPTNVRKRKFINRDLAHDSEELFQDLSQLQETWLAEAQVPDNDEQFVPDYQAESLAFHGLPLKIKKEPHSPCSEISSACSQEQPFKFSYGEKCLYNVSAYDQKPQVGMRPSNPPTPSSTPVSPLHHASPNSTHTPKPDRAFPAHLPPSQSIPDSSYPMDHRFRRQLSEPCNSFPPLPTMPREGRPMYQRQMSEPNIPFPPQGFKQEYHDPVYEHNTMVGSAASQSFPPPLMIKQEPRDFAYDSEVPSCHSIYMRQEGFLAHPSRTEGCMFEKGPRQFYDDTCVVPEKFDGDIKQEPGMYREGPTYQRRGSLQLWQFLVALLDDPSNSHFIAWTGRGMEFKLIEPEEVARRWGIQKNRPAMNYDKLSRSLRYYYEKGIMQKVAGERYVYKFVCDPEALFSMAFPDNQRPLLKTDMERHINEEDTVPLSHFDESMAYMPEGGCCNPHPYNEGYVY

For ATCACC, the binding signal (FEV) was 1.09 fold enrichment (6-mer frequency, TF over GST control), the binding signal (ETV5) was 1.11 fold enrichment (6-mer frequency, TF over GST control) and the binding signal (HSF1) was 1.05 fold enrichment (6-mer frequency, TF over GST control). For the same sequence, the binding signal (SPIC) was 1.1 fold enrichment (6-mer frequency, TF over GST control), the binding signal (ELF4) was 1.22 fold enrichment (6-mer frequency, TF over GST control) and the binding signal (ELK4) was 1.07 fold enrichment (6-mer frequency, TF over GST control). The binding signal (ETV2) was 1.03 fold enrichment (6-mer frequency, TF over GST control), the binding signal (ELF3) was 1.17 fold enrichment (6-mer frequency, TF over GST control) and the binding signal (CRX) was 1.14 fold enrichment (6-mer frequency, TF over GST control). For the same sequence, the binding signal (ETV1) was 1.1 fold enrichment (6-mer frequency, TF over GST control).
